4MU fluor = qHTS Assay for Spectroscopic Profiling in 4-MU Spectral Region; max dye-equivalent concentration, M; AID 589, 2007; 59,000 tested, 11% active; compound autofluorescence, 340/450 nm, 4-MU equivalents; hits give high values; in the data active means max dye-equivalent concentration above about 10 nM; inconclusive means mostly about 1.1 nM to 9.6 nM
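Intrinsic fluorescence at 340/450 nm (ex/em) was read after 15 min at room temperature in pH 8.0, 100 mM Tris. Each compound concentration expressed as 4-MU-equivalent concentration from a six-point 4-MU standard series on each plate.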
HSD17B inh = qHTS Assay for Inhibitors of HSD17B4, hydroxysteroid (17-beta) dehydrogenase 4; recombinant HSD17B10, NADH fluorescence kinetic; Potency, µM (top dose mostly 57.1 µM), inactives show top-dose activity change, negative = inhibition, actives largely listed as inhibitors; 75,000 tested, 7.6% active; AID 893, 2007;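 further: the protocol describes HADH2 (HSD17B10) and not the HSD17B4 of the title; potency means the concentration at half of the fitted maximal effect; on the % scale 0 is the no-effect control and ±100 the full control effect; nearly all actives have a fitted effect of over 70% in size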
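His-tagged E. coli-expressed HADH2 at 20 nM in 100 mM Tris-HCl pH 9.0 with 0.01 % Tween-20, preincubated 15 min with compound at room temperature. Reaction with 1 mM NAD+ and 90 uM beta-hydroxybutyryl coenzyme A; NADH fluorescence (360/450 nm) read kinetically over 4 min, last minus first point.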
CRE Fsk mod = Cell signaling CRE-BLA (Fsk stim); CHO CRE-bla reporter (cAMP response element driving beta-lactamase), forskolin EC10, beta-lactamase ratio; Potency, µM (series often up to 38.2 µM), for inactives: at the highest dose activity change, negative = inhibition, actives largely listed as activators; 71,000 tested, 2.5% active; active means well fitted activation curve with a large enough effect in the signal ratio, with a control signal flat, not every such curve was filed as active; inconclusive means small, poorly fitted or top-dose-only effect, or effect the other way, or a change in a side signal; the % refers to the signal ratio; further: potency means the concentration at half of the fitted maximal effect; % of control where 0% means no effect
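Beta-lactamase reporter under a cAMP responsive element in CHO cells; compounds tested in titration series against EC10 NKH 477, 3 h at 37 °C. Read-out: CCF4 FRET ratio 460nm/530nm (excitation 405nm) giving %Activity, fitted to AC50.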
A350 fluor = qHTS Assay for Spectroscopic Profiling in A350 Spectral Region; Compound autofluorescence, 340/450 nm, Alexa 350 dye-equivalents; hits give high values; max dye-equivalent concentration, M; 59,000 tested, 11% active; AID 590, 2007; in the data active means max dye-equivalent concentration above about 10 nM; inconclusive means mostly about 1.1 nM to 9.6 nM
HADH2 inh = qHTS Assay for Inhibitors of HADH2 (Hydroxyacyl-Coenzyme A Dehydrogenase, Type II); 3-hydroxyacyl-CoA dehydrogenase type-2 (Homo sapiens), Q99714; recombinant HADH2, NADH fluorescence, beta-hydroxybutyryl-CoA; Potency, µM (titrated, usually from 57.1 µM), for the others: at the top dose activity change, negative = inhibition, actives largely listed as inhibitors; 73,000 tested, 3.4% active; AID 886, 2007; further: potency means the concentration at half of the fitted maximal effect; on the % scale 0 is the no-effect control and ±100 the full control effect; nearly all actives have a fitted effect of over 60% in size
Target sequence (Q99714 whole entry, looked up, one chain of several): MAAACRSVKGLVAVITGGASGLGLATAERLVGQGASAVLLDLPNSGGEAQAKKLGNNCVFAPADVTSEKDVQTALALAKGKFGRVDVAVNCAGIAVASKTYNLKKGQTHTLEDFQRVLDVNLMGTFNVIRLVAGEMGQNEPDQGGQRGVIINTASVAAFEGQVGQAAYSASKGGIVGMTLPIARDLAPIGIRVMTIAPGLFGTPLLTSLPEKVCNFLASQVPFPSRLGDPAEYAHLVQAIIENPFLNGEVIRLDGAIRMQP
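Activity measured as NADH fluorescence gain (360/450 nm), taken as the change between first and last reads of a 4-min kinetic run. Conditions: pH 9.0 Tris buffer, 20 nM E. coli-expressed His-tagged enzyme, 1 mM NAD+, 90 uM beta-hydroxybutyryl-CoA; 15-min compound preincubation.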
AID923 = qHTS Assay for Allosteric/Competitive Inhibitors of Caspase-1: Spectroscopic Profiling in AFC Spectral Region; compound fluorescence, AFC spectral region (405/520 nm); Potency, µM (top dose mostly 57.5 µM), for inactives: at the highest dose fluorescence increase, actives largely listed as activators; 75,000 tested, 1.1% active; AID 923, 2007; further: potency means the concentration at half of the fitted maximal effect; 0% is about no effect
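Titrations up to 57 uM read every 20 sec for 3 min (405/520 nm) with 50 nM caspase 1 and 5 uM Ac-WEHD-AFC, pH 7.5 HEPES buffer. Fluorescence-vs-time intercept gave baseline, scaled against on-plate AFC standard.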
Starred values were filed as active, the others as inactive; ! = not confirmed by another sample; [ ] = another dose, or the depositor's remark. An excerpt weighted towards active compounds, which were near 14% of everything screened. Unless noted, the call rests on the fitted dose curve; in most records, active means well fitted curve in the direction sought with a large enough effect; inconclusive means small, poorly fitted or top-dose-only effect, or another doubt; inactive means no such curve, though single readings can be large; an effect the other way counts as inactive or inconclusive.

CCN(N=O)C(N)=O was read as HSD17B inh -0.6%, CRE Fsk mod -2.3%, HADH2 inh 6.1% and AID923 3.7%.
Screening O=C1CCCc2c1nc(-c1ccccc1)n2O returned 4MU fluor inconclusive, HSD17B inh 25.1µM*, CRE Fsk mod 7.8%, A350 fluor inconclusive, HADH2 inh inconclusive and AID923 -0.7%.
Screening O=c1[nH]c(=O)n(-c2ccc(F)cc2)c(O)c1C=Nc1ccccc1N1CCCC1 returned 4MU fluor 1.43e-08M*, HSD17B inh 0.7%, CRE Fsk mod -4.7%, A350 fluor 2.21e-08M*, HADH2 inh 12.9% and AID923 3.2%.
For CC1C(=O)OC2C1CC[C@@]1(C)C=CC(=O)[C@@]3(C)O[C@@]213 (some centres undefined) the results were HSD17B inh 0.2% and AID923 -2.0%.
O=S(=O)(Cl)c1ccccc1 was read as HSD17B inh 31.6µM*, CRE Fsk mod -7.3%, HADH2 inh 6.8% and AID923 -5.7%.
Cc1ccc(S(=O)ON2CCC(C(=O)O)(c3ccccc3)CC2)cc1 (centres undefined) was read as 4MU fluor inactive, HSD17B inh 11.6%[11.4 µM], CRE Fsk mod 1.7%[7.6 µM], A350 fluor inactive, HADH2 inh 0.9%[11.4 µM] and AID923 -2.7%[11.5 µM].
For Nc1nc2[nH]c(=O)cnc2c(=O)[nH]1 the results were 4MU fluor 2.28e-07M*, HSD17B inh inconclusive, CRE Fsk mod -1.7%, A350 fluor 2.21e-07M*, HADH2 inh inconclusive and AID923 -2.0%.
For O=c1cc(-c2ccc(O)c(O)c2)oc2cc(O)cc(O)c12 the results were 4MU fluor inactive, HSD17B inh inconclusive, CRE Fsk mod inconclusive, A350 fluor inactive, HADH2 inh 15.8µM* and AID923 0.6%.
`COC1=C(C)C(=O)c2c(c(COC(N)=O)c3n2C[C@@H]2[C@@H]3N2C)C1=O` (some centres undefined) gave 4MU fluor inactive, HSD17B inh -5.1%[11.4 µM], CRE Fsk mod 0.2µM*, A350 fluor inactive, HADH2 inh 12.3%[11.4 µM] and AID923 2.3%[11.5 µM].
For O=C(O)CCCc1ccc(N(CCCl)CCCl)cc1 the results were 4MU fluor 3.19e-08M*!, HSD17B inh 4.0%, CRE Fsk mod inconclusive, A350 fluor 5.05e-08M*!, HADH2 inh -7.6% and AID923 2.1%.
For c1cncc([C@H]2CCCCN2)c1 the results were 4MU fluor 2.07e-08M*, HSD17B inh -5.9%, CRE Fsk mod -15.6%, A350 fluor 2.11e-08M*, HADH2 inh -8.2% and AID923 -0.7%.
For O=c1c(O)c(-c2ccc(O)c(O)c2)oc2cc(O)cc(O)c12 the results were 4MU fluor inconclusive, HSD17B inh inconclusive, CRE Fsk mod inconclusive, A350 fluor inconclusive, HADH2 inh 0.251µM* and AID923 -1.9%.
For Cc1ccc(-n2c(O)c(C=Nc3ccccc3N)c(=O)[nH]c2=O)cc1C the results were 4MU fluor inconclusive, HSD17B inh -18.3%, CRE Fsk mod inconclusive, A350 fluor 1.04e-08M*, HADH2 inh 3.4% and AID923 8.7%.
Cc1cccn2c(=O)c(C=Nc3ccccc3)c(NCc3ccco3)nc12 was read as 4MU fluor 3.01e-08M*, HSD17B inh inconclusive, CRE Fsk mod inconclusive, A350 fluor 2.96e-08M*, HADH2 inh -5.1% and AID923 2.1%.
OC[C@H]1CCCN2CCCC[C@@H]12 was read as 4MU fluor inactive, CRE Fsk mod -3.4%, A350 fluor inactive and HADH2 inh -4.2%.
For COc1ccc(NC(=O)N2CC3(CCN(C(=O)Oc4ccccc4)CC3)C2)cc1 the results were 4MU fluor inactive, HSD17B inh -13.9%, CRE Fsk mod -9.1%, A350 fluor inactive, HADH2 inh 0.4% and AID923 3.8%.

Source: PubChem (National Center for Advancing Translational Sciences (NCATS))
